# Laboratory results from the supplement of paper PMC6555819.
# What was measured:
# Test in all cases: PBM binding z-score (relative to random genomic background probes); higher = stronger binding; sequences stand for … in GC…GCGATTGACAGCGTAGAATGAAGG
# [1] = system: PPARg:RXRa DBDmut IVT, anti-RXR (DBD mutation: RXRa K156A/R161A, NR concentration 270 nM, RXRa partner concentration 90 nM)
# Outline: (§1)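 Custom Agilent 4×180K protein-binding microarrays carried double-stranded probes. Their 34-nt variable regions held direct-repeat seeds, single-nucleotide variants, half-site ablations and random human genomic background sequences. Arrays were incubated 1 h with ligand-free nuclear receptor dimers in PBS pH 7.4, 2% milk, 0.02% Triton X-100, 1 mM DTT, 0.2 mg/mL BSA and 0.4 mg/ml salmon testes DNA. Antibodies against each partner (one per run) detected binding, and scanned fluorescence was regression-normalized. Binding z-scores use random background probes as reference.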
# [2] = system: PPARg:RXRa IVT, anti-PPARg (NR concentration 270 nM, RXRa partner concentration 90 nM)
# Outline: as §1
# [3] = system: PPARg DBDmut:RXRa IVT, anti-PPARg (DBD mutation: PPARg1 K132A/R137A, NR concentration 270 nM, RXRa partner concentration 90 nM)
# Outline: as §1
# [4] = system: PPARg DBDmut IVT, anti-PPARg (DBD mutation: PPARg1 K132A/R137A, NR concentration 270 nM)
# Outline: as §1
# [5] = system: PPARg homodimer (NR concentration 180 nM)
# Outline: as §1
# [6] = system: PXR:RXRa (NR concentration 270 nM, RXRa partner concentration 90 nM)
# Outline: as §1
# [7] = system: PXR homodimer (NR concentration 270 nM)
# Outline: as §1
# [8] = system: RARa:RXR (NR concentration 270 nM, RXRa partner concentration 90 nM)
# Outline: as §1
# [9] = system: RARa homodimer (NR concentration 270 nM)
# Outline: as §1
# [10] = system: RARb:RXRa (NR concentration 270 nM, RXRa partner concentration 90 nM)
# Outline: as §1
# [11] = system: RARb homodimer (NR concentration 270 nM)
# Outline: as §1
# [12] = system: RARg:RXRa (NR concentration 270 nM, RXRa partner concentration 90 nM)
# Outline: as §1
# [13] = system: RARg homodimer (NR concentration 270 nM)
# Outline: as §1
# [14] = system: RXRa DBDmut IVT, anti-RXR (DBD mutation: RXRa K156A/R161A, NR concentration 90 nM)
# Outline: as §1
# [15] = system: RXRa homodimer (NR concentration 180 nM)
# Outline: as §1
# [16] = system: THRa:RXRa (NR concentration 90 nM, RXRa partner concentration 90 nM)
# Outline: as §1
# [17] = system: THRa homodimer (NR concentration 90 nM)
# Outline: as §1
# [18] = system: VDR homodimer (NR concentration 270 nM)
# Outline: as §1
Sequence,PBM binding z-score [1],PBM binding z-score [2],PBM binding z-score [3],PBM binding z-score [4],PBM binding z-score [5],PBM binding z-score [6],PBM binding z-score [7],PBM binding z-score [8],PBM binding z-score [9],PBM binding z-score [10],PBM binding z-score [11],PBM binding z-score [12],PBM binding z-score [13],PBM binding z-score [14],PBM binding z-score [15],PBM binding z-score [16],PBM binding z-score [17],PBM binding z-score [18]
TAGCCTAGGTCAGACCGGGCCAGTATACGCTATA,0.42,1.13,-0.551,-1.06,0.235,0.913,-0.412,1.14,-1.16,3,2.24,2.62,3.34,-0.68,1.38,3.99,-0.0936,-0.324
GCGACAGGGGCAAAGCAGGTTACCATAAGGTTGG,0.177,0.684,-0.131,-0.736,0.212,0.934,-0.112,1.19,-0.459,1.47,1.21,1.06,0.918,0.664,1.06,3.83,0.135,0.281
GCAGACAGGTGAAACGCAGGTTACTCAGGGTGGC,1.13,0.617,-0.717,-0.933,-0.435,0.076,-0.507,0.833,-0.748,1.02,0.785,2.09,0.458,-0.376,1.07,1.88,-0.27,-0.446
TCTCGGAGGACACGAAAGGTTAGAGCTCGACATC,1.49,0.57,-0.609,-0.116,0.402,0.853,-0.519,1.52,0.215,2.48,2.16,1.94,2.3,0.867,1.4,2.41,0.435,0.0953
CGAACGAGGGCATGAGTTGATAGAAAATGCCGAT,2.74,1.89,-0.343,-0.182,0.547,0.565,0.619,0.664,0.132,1.87,0.815,1.29,1.56,2.47,0.995,1.28,-0.093,1.74
CCTTACGGGTCACTGACAGGTTATAGAATTTGGA,3.42,3.6,1.19,0.387,2.22,3.68,0.414,4.32,1.29,3.93,3.22,5.81,4.95,1.92,5.1,3.02,0.45,0.936
CCTACTGGGCCAAACGTCATTGATTCCAATGCTC,6.22,3.97,-0.542,-0.413,0.259,-0.508,-0.633,0.0892,-0.153,0.179,-0.184,-0.00983,-0.146,0.278,0.000676,-0.343,-0.264,-0.254
CCTAGTTGGTCAGGAGGTCACACTCCGGATATGA,2.49,3.68,0.158,0.204,4.17,4.23,1.2,4.82,1.53,3.72,4.21,4.74,4.43,1.03,5.04,3.4,2.46,2.5
ATATGTAGGTTACAGCCGGGTCATTCAGGCTATG,7.69,7.35,1.69,1.39,1.97,3.43,1.66,3.51,0.487,2.26,2.93,4.28,2.25,0.721,3.34,3.57,1.89,2.96
CCTAGCAGGCCAGGGTCACTCAGGCATTTCGCTT,-0.00567,0.705,-1.33,-1.04,0.362,2.21,-0.351,2.78,-0.431,2.47,2.73,2.77,2.03,0.226,3.07,2.58,0.878,1.07
CCTACTGGGTCAAGGTCATTGATCAGTCAAAGCA,6.45,7.7,0.76,0.202,2.56,5.07,2.3,4.8,0.915,4.73,4.88,5.77,5.74,2.59,5.72,4.24,3.31,4.04
ACTGGGAGGACAAAGGTCAGAGCTACGCCAGTGA,0.413,3.95,0.328,0.253,4.03,4.16,0.638,5.46,1.31,4.64,4.78,6.22,5.14,1.06,5.47,3.85,1.25,1.41
ACTAGTTCGTCAGCTGAGGTCACACACAATTCGG,0.735,2.22,0.493,1.22,2.47,5.11,2.76,4.66,1.82,3.52,4.27,4.08,3.93,3.38,4.37,4.66,5.07,4.73
CCGACTGGGGCAAGGTAACCATAACGCACAGCCA,2.79,2.75,0.115,-0.601,0.0706,-0.546,-0.376,0.0797,0.0514,0.619,0.426,0.417,0.527,-0.495,0.481,0.522,0.219,-0.0983
CGAACGAGGGCATGATTTGATAGCAAATGCCGAT,2.59,1.81,-0.0165,-0.269,-0.834,0.0992,-0.377,0.0639,-0.507,1.78,0.522,0.771,1.19,1.99,0.631,0.985,-0.278,0.561
TCATATAGGTAATACAGGTGGAAGTCGGCATCTA,4.03,2.31,1.36,0.905,0.801,0.571,0.602,0.763,1.5,0.515,0.159,0.56,0.449,1.5,1.31,0.353,0.0491,0.547
